Laboratory results from PubChem BioAssay (EPA / NIEHS).
The source made the active and inactive calls. Rule for the calls: active = hit-call score of the fitted dose curve at least 0.9, where 1 is the maximum; inactive = score below 0.9.

Key:
[1] = read-out: Forkhead box O1 (FOXO1), FOXO1 (gene 2308); assay: LTEA_HepaRG_FOXO1: Life Technologies and Expression Analysis (LTEA) Assay for Forkhead box O1 (FOXO1) using HepaRG (AID 2283456); conditions: mRNA level, 48 h; actives raise or lower the signal
In short: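 Differentiated HepaRG cells, in serum-free induction medium with 0.5% DMSO, exposed 48 h in duplicate to 8-point half-log series from 100 uM. FOXO1 mRNA measured by TaqMan qRT-PCR, normalized to ACTB, GAPDH, POLR2A; bidirectional fit versus DMSO.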

[2] = CEETOX_H295R_TESTO: CeeTox H295R High-throughput Steroidogenesis Assay for Testosterone (TESTO) (AID 2283457); conditions: actives raise or lower the signal
In short: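 H295R adrenal cells, passage ≤10, exposed to chemicals for 48 h. Testosterone in medium measured by MTBE extraction and HPLC-MS/MS against a 7-point standard curve. Bidirectional fit versus DMSO; MTT viability checked in the same wells.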

[3] = read-out: growth arrest and DNA damage 45 (GADD45A), GADD45A (gene 1647); assay: LTEA_HepaRG_GADD45A: Life Technologies and Expression Analysis (LTEA) Assay for growth arrest and DNA damage 45 (GADD45A) using HepaRG (AID 2283458); conditions: mRNA level, 48 h; actives raise or lower the signal
In short: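 Cells plated and cultured 48 h, switched to serum-free induction medium, then dosed for 48 h (100 uM top, half-log dilutions, 0.5% DMSO). RNA was isolated and transcript measured by Fluidigm qRT-PCR.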

[4] = read-out: Forkhead box O3 (FOXO3), FOXO3 (gene 2309); assay: LTEA_HepaRG_FOXO3: Life Technologies and Expression Analysis (LTEA) Assay for Forkhead box O3 (FOXO3) using HepaRG (AID 2283459); conditions: mRNA level, 48 h; actives raise or lower the signal
In short: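 Differentiated human HepaRG cells, 48 h post-plating, exposed in duplicate for 48 h in serum-free induction medium; 8-point half-log series from 100 uM in 0.5% DMSO. FOXO3 mRNA by TaqMan qRT-PCR, normalized to ACTB/GAPDH/POLR2A; bidirectional fit versus DMSO.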

[5] = read-out: ABC Transporter (ABCB1), ABCB1 (gene 5243); assay: LTEA_HepaRG_ABCB1: Life Technologies and Expression Analysis (LTEA) Assay for ABC Transporter (ABCB1) using HepaRG (AID 2283460); conditions: mRNA level, 48 h; actives raise or lower the signal
In short: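 HepaRG cells exposed in duplicate for 48 h in serum-free induction medium to eight half-log concentrations up to 100 uM in 0.5% DMSO. ABCB1 mRNA quantified by qRT-PCR, normalised to ACTB, GAPDH and POLR2A; fitted bidirectionally versus DMSO.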

[6] = read-out: growth arrest and DNA damage 45 (GADD45B), GADD45B (gene 4616); assay: LTEA_HepaRG_GADD45B: Life Technologies and Expression Analysis (LTEA) Assay for growth arrest and DNA damage 45 (GADD45B) using HepaRG (AID 2283461); conditions: mRNA level, 48 h; actives raise or lower the signal
In short: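 Differentiated human HepaRG cells in serum-free induction medium exposed 48 h in duplicate to eight concentrations, top 100 uM, half-log steps, 0.5% DMSO. GADD45B mRNA by TaqMan qRT-PCR, normalized to ACTB, GAPDH, POLR2A; bidirectional fit versus DMSO.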

[7] = read-out: ABC Transporter (ABCC3), ABCC3 (gene 8714); assay: LTEA_HepaRG_ABCC3: Life Technologies and Expression Analysis (LTEA) Assay for ABC Transporter (ABCC3) using HepaRG (AID 2283462); conditions: mRNA level, 48 h; actives raise or lower the signal
In short: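 Differentiated human HepaRG cells exposed 48 h in serum-free induction medium, 0.5% DMSO vehicle, 8-point half-log series to 100 uM in duplicate. ABCC3 mRNA by qRT-PCR, normalised to ACTB, GAPDH, POLR2A; bidirectional fit vs DMSO.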

[8] = read-out: ABC Transporter (ABCB11), ABCB11 (gene 8647); assay: LTEA_HepaRG_ABCB11: Life Technologies and Expression Analysis (LTEA) Assay for ABC Transporter (ABCB11) using HepaRG (AID 2283463); conditions: mRNA level, 48 h; actives raise or lower the signal
In short: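 Differentiated human HepaRG cells in serum-free induction medium, dosed in duplicate for 48 h. Eight-point half-log series from 100 uM in 0.5% DMSO; ABCB11 mRNA by qRT-PCR, normalized to ACTB, GAPDH, POLR2A, fitted bidirectionally versus DMSO.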

[9] = read-out: ABC Transporter (ABCC2), ABCC2 (gene 1244); assay: LTEA_HepaRG_ABCC2: Life Technologies and Expression Analysis (LTEA) Assay for ABC Transporter (ABCC2) using HepaRG (AID 2283464); conditions: mRNA level, 48 h; actives raise or lower the signal
In short: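 Differentiated HepaRG cells in serum-free induction medium exposed 48 h to eight half-log concentrations up to 100 uM, 0.5% DMSO, in duplicate. ABCC2 mRNA measured by qRT-PCR (TaqMan, Fluidigm), normalized to ACTB, GAPDH and POLR2A. Fitted in both directions against DMSO.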

[10] = read-out: Broad substrate specificity ATP-binding cassette transporter ABCG2 (Homo sapiens) (UniProt Q9UNQ0); assay: LTEA_HepaRG_ABCG2: Life Technologies and Expression Analysis (LTEA) Assay for ABC Transporter (ABCG2) using HepaRG (AID 2283465); conditions: mRNA level, 48 h; actives raise or lower the signal
In short: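 Differentiated HepaRG cells were exposed for 48 h in serum-free induction medium to 8 half-log concentrations, top 100 uM, in 0.5% DMSO. ABCG2 mRNA was measured by qRT-PCR, normalized to ACTB, GAPDH and POLR2A, with bidirectional fitting versus DMSO.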

[11] = read-out: Peroxisomal acyl-coenzyme A oxidase 1 (ACOX1) gene, ACOX1 (gene 51); assay: LTEA_HepaRG_ACOX1: Life Technologies and Expression Analysis (LTEA) Assay for Peroxisomal acyl-coenzyme A oxidase 1 (ACOX1) gene using HepaRG (AID 2283467); conditions: mRNA level, 48 h; actives raise or lower the signal
In short: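 HepaRG cells, plated 48 h then switched to serum-free induction medium, were exposed in duplicate for 48 h to 8-point half-log concentrations up to 100 uM in 0.5% DMSO. ACOX1 mRNA was measured by qRT-PCR, normalized to ACTB/GAPDH/POLR2A, and fitted bidirectionally versus DMSO.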

[12] = read-out: Alkaline Phosphatase, Placental (ALPP) gene, ALPP (gene 250); assay: LTEA_HepaRG_ALPP: Life Technologies and Expression Analysis (LTEA) Assay for Alkaline Phosphatase, Placental (ALPP) gene using HepaRG (AID 2283468); conditions: mRNA level, 48 h; actives raise or lower the signal
In short: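 HepaRG cells plated 48 h, then exposed in duplicate for 48 h in serum-free induction medium to 8-point half-log series from 100 uM in 0.5% DMSO. ALPP mRNA by TaqMan qRT-PCR, normalized to ACTB/GAPDH/POLR2A; bidirectional fit versus DMSO.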

[13] = read-out: Bcl-2 (BAD) gene, BAD (gene 572); assay: LTEA_HepaRG_BAD: Life Technologies and Expression Analysis (LTEA) Assay for Bcl-2 (BAD) gene using HepaRG (AID 2283469); conditions: mRNA level, 48 h; actives raise or lower the signal
In short: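 Differentiated HepaRG cells were exposed in duplicate in 0.5% DMSO for 48 h to eight-point half-log concentrations up to 100 uM. BAD mRNA was measured by Fluidigm TaqMan qRT-PCR, normalized to ACTB, GAPDH and POLR2A, and fitted bidirectionally against DMSO.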

[14] = read-out: Bcl-2 (BAX) gene, BAX (gene 581); assay: LTEA_HepaRG_BAX: Life Technologies and Expression Analysis (LTEA) Assay for Bcl-2 (BAX) gene using HepaRG (AID 2283470); conditions: mRNA level, 48 h; actives raise or lower the signal
In short: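 HepaRG (human liver), 48 h exposure, duplicate wells. 8-pt curve, half-log from 100 uM, 0.5% DMSO. BAX transcript by TaqMan qRT-PCR; ACTB/GAPDH/POLR2A normalization; gain or loss vs DMSO baseline.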

[15] = read-out: adenosine kinase (ADK) gene, ADK (gene 132); assay: LTEA_HepaRG_ADK: Life Technologies and Expression Analysis (LTEA) Assay for adenosine kinase (ADK) gene using HepaRG (AID 2283471); conditions: mRNA level, 48 h; actives raise or lower the signal
In short: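 ADK expression quantified by qRT-PCR, normalised to three housekeeping genes, after 48 h exposure of HepaRG cells to eight concentrations (top 100 uM, half-log steps, duplicate, 0.5% DMSO). Up- or down-regulation fitted relative to vehicle.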

[16] = read-out: Alpha-fetoprotein (AFP) gene, AFP (gene 174); assay: LTEA_HepaRG_AFP: Life Technologies and Expression Analysis (LTEA) Assay for Alpha-fetoprotein (AFP) gene using HepaRG (AID 2283472); conditions: mRNA level, 48 h; actives raise or lower the signal
In short: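 HepaRG, single lot; 48 h post-plating -> serum-free induction medium; cpd 8-pt, 100 uM top, half-log, 0.5% DMSO, duplicate, 48 h. RNA -> qRT-PCR AFP, norm ACTB/GAPDH/POLR2A. Bidirectional fit vs DMSO.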

BCL2L11 (gene 10018) = assay: LTEA_HepaRG_BCL2L11: Life Technologies and Expression Analysis (LTEA) Assay for Bcl-2 (BCL2L11) gene using HepaRG (AID 2283473); conditions: mRNA level, 48 h; actives raise or lower the signal
In short: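 Differentiated human HepaRG cells were exposed 48 h in serum-free induction medium to eight half-log concentrations up to 100 uM in 0.5% DMSO, in duplicate. BCL2L11 mRNA was quantified by TaqMan qRT-PCR, normalized to ACTB, GAPDH and POLR2A; induction or repression fitted versus DMSO.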

[17] = read-out: Apolipoprotein A-V (APOA5) gene, APOA5 (gene 116519); assay: LTEA_HepaRG_APOA5: Life Technologies and Expression Analysis (LTEA) Assay for Apolipoprotein A-V (APOA5) gene using HepaRG (AID 2283474); conditions: mRNA level, 48 h; actives raise or lower the signal
In short: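 Differentiated HepaRG cells in serum-free induction medium, exposed 48 h in duplicate to eight half-log concentrations topping at 100 uM (0.5% DMSO). APOA5 mRNA by Fluidigm TaqMan qRT-PCR, normalized to ACTB, GAPDH and POLR2A; bidirectional fit versus DMSO.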

[18] = read-out: Apoptosis regulator Bcl-2 (Homo sapiens) (UniProt P10415); assay: LTEA_HepaRG_BCL2: Life Technologies and Expression Analysis (LTEA) Assay for Bcl-2 gene using HepaRG (AID 2283475); conditions: mRNA level, 48 h; actives raise or lower the signal
In short: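 HepaRG, plated 48 h then switched to serum-free induction medium; dosed 48 h, 8 conc. (max 100 uM, half-log steps), duplicate, 0.5% DMSO. Lysis in RLT, RNA isolated, TaqMan qRT-PCR for BCL2; ACTB/GAPDH/POLR2A normalisation; bidirectional fit vs DMSO.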

[19] = read-out: ATP-citrate lyase (ACLY), ACLY (gene 47); assay: LTEA_HepaRG_ACLY: Life Technologies and Expression Analysis (LTEA) Assay for ATP-citrate lyase (ACLY) using HepaRG (AID 2283466); conditions: mRNA level, 48 h; actives raise or lower the signal
In short: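 Differentiated HepaRG cells exposed 48 h in serum-free induction medium to eight half-log concentrations up to 100 uM in 0.5% DMSO, duplicates. Transcript measured by Fluidigm TaqMan qRT-PCR, normalized to ACTB, GAPDH, POLR2A; bidirectional fit versus DMSO.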

Measured: AC50

Chain of Broad substrate specificity ATP-binding cassette transporter ABCG2 (Homo sapiens) (Q9UNQ0 whole entry, looked up): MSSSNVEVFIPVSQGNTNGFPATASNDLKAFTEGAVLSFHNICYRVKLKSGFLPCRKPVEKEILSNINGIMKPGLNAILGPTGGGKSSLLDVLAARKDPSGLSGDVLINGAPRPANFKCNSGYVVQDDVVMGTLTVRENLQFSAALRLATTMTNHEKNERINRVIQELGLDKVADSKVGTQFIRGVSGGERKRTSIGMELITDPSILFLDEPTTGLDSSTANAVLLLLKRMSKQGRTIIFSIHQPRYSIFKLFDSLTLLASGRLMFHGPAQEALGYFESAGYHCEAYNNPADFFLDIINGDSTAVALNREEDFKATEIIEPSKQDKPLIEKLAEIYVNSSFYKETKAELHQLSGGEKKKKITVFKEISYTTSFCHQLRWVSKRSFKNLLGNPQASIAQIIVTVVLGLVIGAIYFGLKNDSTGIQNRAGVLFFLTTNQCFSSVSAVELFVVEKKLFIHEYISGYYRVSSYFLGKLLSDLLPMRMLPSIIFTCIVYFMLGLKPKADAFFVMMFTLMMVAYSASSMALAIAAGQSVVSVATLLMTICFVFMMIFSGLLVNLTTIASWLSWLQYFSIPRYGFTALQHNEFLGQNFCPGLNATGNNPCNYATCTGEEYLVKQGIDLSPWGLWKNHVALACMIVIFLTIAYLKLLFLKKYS
Chain of Apoptosis regulator Bcl-2 (Homo sapiens) (P10415 whole entry, looked up): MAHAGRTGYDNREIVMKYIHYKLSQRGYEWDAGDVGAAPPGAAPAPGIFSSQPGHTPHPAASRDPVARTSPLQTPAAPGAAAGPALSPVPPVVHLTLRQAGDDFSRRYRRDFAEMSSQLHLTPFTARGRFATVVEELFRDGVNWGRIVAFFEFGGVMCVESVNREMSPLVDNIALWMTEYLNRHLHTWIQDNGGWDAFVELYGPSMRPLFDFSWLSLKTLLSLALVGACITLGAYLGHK

CCCCCCCCCC[N+](C)(C)[O-]
inactive: [1] | [2] | [3] | [4] | [5] | [6] | [7] | [8] | [9] | [10] | [11] | [12] | [13] | [14] | [15] | [16] | BCL2L11 (gene 10018) | [17] | [18]

O=C1OC(c2ccc(O)cc2)(c2ccc(O)cc2)c2ccccc21
active: [1] 50 µM | [4] 50 µM | [8] 69.8 µM | [10] 79.2 µM | [11] 50 µM | [16] 77.4 µM | [18] 50 µM
inactive: [2] | [3] | [5] | [6] | [7] | [9] | [12] | [13] | [14] | [15] | BCL2L11 (gene 10018) | [17]

CCN(CC)CCOc1ccc(C(=C(Cl)c2ccccc2)c2ccccc2)cc1
inactive: [1] | [2] | [3] | [4] | [6] | [7] | [10] | [13] | [14] | [15] | [17] | [18]
active: [5] 79.9 µM | [8] 24.9 µM | [9] 67.3 µM | [11] 13.3 µM | [12] 22.6 µM | [16] 17.9 µM | BCL2L11 (gene 10018) 76.5 µM

Nc1nc(=S)c2[nH]cnc2[nH]1
active: [5] 10.3 µM | [7] 13.9 µM | [8] 7.88 µM | [9] 21.1 µM | [10] 8.31 µM | [19] 10.2 µM | [11] 12.2 µM | [14] 3.39 µM | [16] 6.35 µM | [17] 3.48 µM
inactive: [1] | [3] | [4] | [6] | [12] | [13] | [15] | BCL2L11 (gene 10018) | [18]

CC(C)(O)c1ccc(CNC(=O)c2cccnc2Oc2ccc(F)cc2)cc1
inactive: [1] | [3] | [4] | [5] | [6] | [7] | [8] | [10] | [19] | [11] | [12] | [13] | [14] | [15] | [16] | BCL2L11 (gene 10018) | [17] | [18]
active: [9] 29.5 µM

CCCCC(CC)CO (centres undefined)
inactive: [1] | [3] | [4] | [5] | [6] | [7] | [8] | [9] | [10] | [19] | [11] | [12] | [13] | [14] | [15] | [16] | BCL2L11 (gene 10018) | [17] | [18]
